Assay results reported in PubChem BioAssay (EPA / NIEHS).
Calls of active or inactive are those of the source. How the source made its calls: active means hit-call score of the fitted dose curve at least 0.9, where 1 is the maximum; inactive means score below 0.9.

Columns and labels:
[1] = Tanguay_ZF_120hpf_ANY: Oregon State University Tanguay Lab 120 Hour Post-fertilization zebrafish Assay for Any Mortality and Malformation (AID 2284404)
Summary of the method: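 Dechorionated Tropical 5D wild-type embryos, one per well from 6 hpf, static exposure in sealed, dark plates at 28C until 120 hpf, 0.64% DMSO final. Brightfield scoring of mortality and malformations as binary presence/absence, pooling 13 morphology endpoints.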

[2] = CCTE_Padilla_ZF_Score.Craniofacial: CCTE's 144 Hour Post-fertilization zebrafish Assay Score for Craniofacial Malformation, Padilla Lab (AID 2284405)
Summary of the method: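 Craniofacial defects were scored at 6 dpf by two blinded observers using stereomicroscopy. Exposure of wild-type embryos began at 6–8 hpf in sealed wells of 10% Hanks' solution at 26C, with chemical removed by rinsing at 5 dpf.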

[3] = CCTE_Padilla_ZF_Score.Edema: CCTE's 144 Hour Post-fertilization zebrafish Assay Score for Edema Malformation, Padilla Lab (AID 2284406)
Summary of the method: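 Edema scored at 6 dpf by two blinded observers under a stereo microscope, in single outbred wild-type larvae exposed from 6-8 hpf in sealed wells (Hanks', 26C, 14:10 h light) and chemical-free after a 5 dpf rinse.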

[4] = CCTE_Padilla_ZF_Score.Spine: CCTE's 144 Hour Post-fertilization zebrafish Assay Score for Spine Malformation, Padilla Lab (AID 2284407)
Summary of the method: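 Spine malformation scored at 6 dpf by two independent blinded observers under stereomicroscope, after static sealed exposure from 6–8 hpf at 26C in Hanks' solution with rinse on 5 dpf. Positive-direction fit against DMSO control.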

[5] = CCTE_Padilla_ZF_Score.Swim_bladder: CCTE's 144 Hour Post-fertilization zebrafish Assay Score for Swim Bladder Malformation, Padilla Lab (AID 2284408)
Summary of the method: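 Swim bladder inflation scored at 6 dpf by two blinded observers under a stereo microscope. Exposure ran from 6–8 hpf in sealed wells of 10% Hanks' at 26C, with rinsing at 5 dpf; DMSO served as baseline.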

[6] = CCTE_Padilla_ZF_Score.Position: CCTE's 144 Hour Post-fertilization zebrafish Assay Score for Position, Padilla Lab (AID 2284409)
Summary of the method: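 Wild-type zebrafish embryos (with chorions) exposed singly from 6–8 hpf in sealed wells of Hanks' solution at 26C, rinsed at 5 dpf. At 6 dpf, blinded assessors scored abnormal water-column position by brightfield stereomicroscopy, relative to DMSO.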

[7] = CCTE_Padilla_ZF_Score.Living: CCTE's 144 Hour Post-fertilization zebrafish Assay Score for Viability, Padilla Lab (AID 2284410);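 further: larval death at 6 dpf judged by absent heartbeat or coagulation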
Summary of the method: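 Mortality at 6 dpf, judged as absent heartbeat or coagulation by two blinded observers, after sealed static exposure beginning at 6–8 hpf at 26C. Larvae were rinsed free of chemical at 5 dpf, and activity was fitted relative to DMSO.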

[8] = CCTE_Padilla_ZF_Score.General: CCTE's 144 Hour Post-fertilization zebrafish Assay Score for General Malformation, Padilla Lab (AID 2284411)
Summary of the method: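 Malformation, death and hatching were scored at 6 dpf by two blinded observers under a stereo microscope. Embryos were dosed singly from 6-8 hpf in sealed plates of 10% Hanks' at 26C and rinsed on 5 dpf; DMSO baseline.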

[9] = CCTE_Padilla_ZF_Score.Tail: CCTE's 144 Hour Post-fertilization zebrafish Assay Score for Tail Malformation, Padilla Lab (AID 2284414)
Summary of the method: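 Tail malformations were scored at 6 dpf by two blinded assessors under a stereo microscope. Chorionated embryos had been exposed from 6-8 hpf in sealed wells of 10% Hanks' at 26 C, then rinsed free of chemical at 5 dpf.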

[10] = CCTE_Padilla_ZF_Score.Blood_pooling: CCTE's 144 Hour Post-fertilization zebrafish Assay Score for Blood Pooling, Padilla Lab (AID 2284415)
Description: CCTE_Padilla_ZF_Phenotype_Score is a whole embryo, multiplexed assay using zebrafish ova exposed for 144 hours post fertilization on a 96-well plate.CCTE_Padilla_ZF_Score.Blood_pooling is one of one assay component(s) measured or calculated from the CCTE_Padilla_ZF_Phenotype_Score assay. It is designed to make measurements of zebrafish development as detected with brightfield microscopy of developing zebrafish embryos.Data from the assay component CCTE_Padilla_ZF_Score.Blood_pooling was analyzed into 1 assay endpoints. This assay endpoint, CCTE_Padilla_ZF_Score.Blood_pooling, was analyzed in the positive analysis fitting direction relative to DMSO as the negative control and baseline of activity. Using a type of viability reporter, gain-of-signal activity can be used to understand changes in developmentals as they relate to the whole embryo. To generalize the intended target to other relatable targets, this assay endpoint is annotated to the zebrafish development intended target family, where the subfamily is swim bladder morphogenesis.
Zebrafish husbandry: Wild type adult zebrafish (Danio rerio; undefined outbred stock obtained from Aquatic Research Organisms, Hampton, NH, 03842) were housed in an AAALAC-approved animal facility at 28C with a 14:10 h light: dark cycle (lights on at 08:30 h). […]

**Q.** For `CCNS(=O)(=O)C(F)(F)C(F)(F)C(F)(F)C(F)(F)C(F)(F)C(F)(F)C(F)(F)C(F)(F)F`, which AC50 [1] is on record?
**A.** The AC50 was 62.1 µM (active).

**Q.** What about the outcome [2] of the same compound?
**A.** Its outcome is “inactive”.

**Q.** And the AC50 [3]?
**A.** The AC50 was 2.86 µM (active).

**Q.** What about the outcome [4] of the same compound?
**A.** The outcome was “inactive”.

**Q.** And the AC50 [5]?
**A.** Its AC50 is 3.57 µM (active).

**Q.** What about the outcome [6] of the same compound?
**A.** Its outcome is “inactive”.

**Q.** And the AC50 [7]?
**A.** Its AC50 is 22.2 µM (active).

**Q.** What about the AC50 [8] of the same compound?
**A.** Its AC50 is 3.11 µM (active).

**Q.** What about the outcome [9] of the same compound?
**A.** Its outcome is “inactive”.

**Q.** What about the outcome [10] of the same compound?
**A.** Its outcome is “inactive”.
